{"source": "paper PMC7862700", "about": "“An all-to-all approach to the identification of sequence-specific readers for epigenetic DNA modifications on cytosine”", "assay_in_all_cases": "DAPPL (digital affinity profiling via proximity ligation, sequencing); 10 mM Tris-HCl pH 7.5, 50 mM NaCl, 1 mM DTT, 4% glycerol, room temperature, 30 min; GST-TFs on glutathione beads, 16-mer random dsDNA library, 0.1% formaldehyde crosslink after washing; high values mean tight binding", "key": {"FEV": {"target": "T1, FEV (Homo sapiens, UniProt Q99581 1-238)", "T1 sequence": "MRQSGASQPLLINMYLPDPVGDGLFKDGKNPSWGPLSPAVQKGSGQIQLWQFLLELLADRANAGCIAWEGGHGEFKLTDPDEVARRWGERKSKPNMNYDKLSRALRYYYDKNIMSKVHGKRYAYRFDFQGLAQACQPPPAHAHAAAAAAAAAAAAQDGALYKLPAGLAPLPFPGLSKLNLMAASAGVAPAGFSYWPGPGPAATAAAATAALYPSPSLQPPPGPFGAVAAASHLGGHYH", "conditions": "protein: recombinant; tags: N-terminal GST; dsDNA, one strand shown", "summary_of_the_method": "(§1)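 Binding signal is defined as a hexamer's read frequency for one factor over its frequency for the tag-only sample. To obtain reads, GST-fused human transcription factors were expressed in yeast, captured on glutathione beads, barcoded with DNA and pooled with that sample. Pools met 200 nmole of a 16-mer random double-stranded DNA library in Tris/NaCl/DTT/glycerol buffer for 30 min at room temperature before washing, 0.1% formaldehyde crosslinking, proximity ligation (BsaI/T4 ligase, 1 h, 37 °C), PCR and Illumina NextSeq500 sequencing.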"}, "ETV5": {"target": "ETV5 (Homo sapiens, UniProt P41161 1-510)", "sequence (P41161 whole entry)": "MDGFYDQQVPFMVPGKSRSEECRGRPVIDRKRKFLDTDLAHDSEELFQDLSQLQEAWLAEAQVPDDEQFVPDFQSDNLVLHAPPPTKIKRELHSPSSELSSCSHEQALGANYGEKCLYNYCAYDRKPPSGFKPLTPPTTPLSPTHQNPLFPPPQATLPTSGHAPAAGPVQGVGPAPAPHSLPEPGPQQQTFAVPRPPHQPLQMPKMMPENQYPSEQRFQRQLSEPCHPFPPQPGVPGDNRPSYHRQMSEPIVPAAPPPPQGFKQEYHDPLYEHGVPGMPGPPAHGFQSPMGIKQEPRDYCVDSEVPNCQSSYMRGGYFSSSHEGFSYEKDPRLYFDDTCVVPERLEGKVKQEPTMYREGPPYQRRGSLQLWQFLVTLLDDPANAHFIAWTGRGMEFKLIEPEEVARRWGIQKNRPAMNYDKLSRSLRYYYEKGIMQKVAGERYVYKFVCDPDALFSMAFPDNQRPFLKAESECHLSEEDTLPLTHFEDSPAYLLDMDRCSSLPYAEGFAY", "conditions": "protein: recombinant; tags: N-terminal GST; dsDNA, one strand shown", "summary_of_the_method": "as §1"}, "HSF1": {"target": "HSF1 (Homo sapiens, UniProt Q00613 1-529)", "sequence (Q00613 whole entry)": "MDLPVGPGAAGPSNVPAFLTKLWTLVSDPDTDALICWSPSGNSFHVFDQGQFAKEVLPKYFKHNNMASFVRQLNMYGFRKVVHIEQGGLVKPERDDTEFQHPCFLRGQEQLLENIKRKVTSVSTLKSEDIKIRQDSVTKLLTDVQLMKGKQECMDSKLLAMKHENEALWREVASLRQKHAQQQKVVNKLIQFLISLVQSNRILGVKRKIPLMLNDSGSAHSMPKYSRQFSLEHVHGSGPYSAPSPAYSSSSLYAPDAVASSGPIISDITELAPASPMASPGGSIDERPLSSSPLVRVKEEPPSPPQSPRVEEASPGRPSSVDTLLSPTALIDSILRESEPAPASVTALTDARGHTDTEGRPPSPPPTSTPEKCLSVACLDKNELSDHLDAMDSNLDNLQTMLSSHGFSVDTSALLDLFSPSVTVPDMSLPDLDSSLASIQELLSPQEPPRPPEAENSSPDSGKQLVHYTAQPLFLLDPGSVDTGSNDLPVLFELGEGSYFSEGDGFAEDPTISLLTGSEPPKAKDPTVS", "conditions": "protein: recombinant; tags: N-terminal GST; chain copies: 3; dsDNA, one strand shown", "summary_of_the_method": "as §1"}, "SPIC": {"target": "T2, SPIC (Homo sapiens, UniProt Q8N5J4 1-248)", "T2 sequence": "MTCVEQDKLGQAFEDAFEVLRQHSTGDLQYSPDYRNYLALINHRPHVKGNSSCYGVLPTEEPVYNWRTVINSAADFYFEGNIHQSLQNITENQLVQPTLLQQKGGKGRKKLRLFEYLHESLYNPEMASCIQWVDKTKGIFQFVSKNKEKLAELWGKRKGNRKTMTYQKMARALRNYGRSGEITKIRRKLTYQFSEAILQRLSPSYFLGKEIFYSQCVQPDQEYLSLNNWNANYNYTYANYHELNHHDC", "conditions": "protein: recombinant; tags: N-terminal GST; dsDNA, one strand shown", "summary_of_the_method": "as §1"}, "ELF4": {"target": "ELF4 (Homo sapiens, UniProt Q99607 1-663)", "sequence (Q99607 whole entry)": "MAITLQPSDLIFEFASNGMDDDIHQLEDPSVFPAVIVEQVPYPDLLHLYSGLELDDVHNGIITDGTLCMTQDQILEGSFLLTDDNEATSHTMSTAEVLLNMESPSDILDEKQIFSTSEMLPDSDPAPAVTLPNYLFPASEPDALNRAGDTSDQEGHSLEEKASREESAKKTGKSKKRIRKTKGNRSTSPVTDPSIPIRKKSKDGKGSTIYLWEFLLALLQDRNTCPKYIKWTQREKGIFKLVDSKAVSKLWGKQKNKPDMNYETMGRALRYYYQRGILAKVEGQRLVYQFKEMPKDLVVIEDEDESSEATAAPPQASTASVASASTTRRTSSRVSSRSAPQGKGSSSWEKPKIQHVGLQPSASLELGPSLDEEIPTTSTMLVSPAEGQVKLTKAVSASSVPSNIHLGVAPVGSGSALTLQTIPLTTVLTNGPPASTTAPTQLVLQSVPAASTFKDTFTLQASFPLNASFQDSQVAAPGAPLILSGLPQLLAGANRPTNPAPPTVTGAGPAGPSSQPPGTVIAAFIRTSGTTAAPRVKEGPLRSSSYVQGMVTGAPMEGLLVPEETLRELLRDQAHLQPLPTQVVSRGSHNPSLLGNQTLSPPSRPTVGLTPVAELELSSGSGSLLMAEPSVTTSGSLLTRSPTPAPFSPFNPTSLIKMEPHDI", "conditions": "protein: recombinant; tags: N-terminal GST; dsDNA, one strand shown", "summary_of_the_method": "as §1"}, "ELK4": {"target": "T3, ELK4 (Homo sapiens, UniProt P28324-2 1-405)", "T3 sequence": "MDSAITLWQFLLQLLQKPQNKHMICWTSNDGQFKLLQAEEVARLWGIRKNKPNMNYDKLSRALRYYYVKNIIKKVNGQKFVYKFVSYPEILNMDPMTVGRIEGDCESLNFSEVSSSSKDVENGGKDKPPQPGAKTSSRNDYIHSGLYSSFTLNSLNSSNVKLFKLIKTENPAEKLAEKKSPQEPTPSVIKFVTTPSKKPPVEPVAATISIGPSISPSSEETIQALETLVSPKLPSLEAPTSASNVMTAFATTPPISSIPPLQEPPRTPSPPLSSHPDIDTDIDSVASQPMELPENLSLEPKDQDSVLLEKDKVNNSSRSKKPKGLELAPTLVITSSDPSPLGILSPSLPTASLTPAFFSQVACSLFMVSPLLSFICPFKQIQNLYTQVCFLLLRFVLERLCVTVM", "conditions": "protein: recombinant; tags: N-terminal GST; dsDNA, one strand shown", "summary_of_the_method": "as §1"}, "ETV2": {"target": "T4, ETV2 (Homo sapiens, UniProt O00321 1-342)", "T4 sequence": "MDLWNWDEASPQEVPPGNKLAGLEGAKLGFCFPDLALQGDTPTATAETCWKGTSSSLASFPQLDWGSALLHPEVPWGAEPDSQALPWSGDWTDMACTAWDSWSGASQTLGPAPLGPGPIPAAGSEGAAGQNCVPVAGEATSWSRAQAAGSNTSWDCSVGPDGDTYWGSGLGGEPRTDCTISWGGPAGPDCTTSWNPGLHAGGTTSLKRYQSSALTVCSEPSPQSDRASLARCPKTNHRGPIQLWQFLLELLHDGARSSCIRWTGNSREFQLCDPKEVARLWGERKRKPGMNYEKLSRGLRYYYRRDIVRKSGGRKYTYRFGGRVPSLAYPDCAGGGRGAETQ", "conditions": "protein: recombinant; tags: N-terminal GST; dsDNA, one strand shown", "summary_of_the_method": "as §1"}, "ELF3": {"target": "T5, ELF3 (Homo sapiens, UniProt P78545 1-371)", "T5 sequence": "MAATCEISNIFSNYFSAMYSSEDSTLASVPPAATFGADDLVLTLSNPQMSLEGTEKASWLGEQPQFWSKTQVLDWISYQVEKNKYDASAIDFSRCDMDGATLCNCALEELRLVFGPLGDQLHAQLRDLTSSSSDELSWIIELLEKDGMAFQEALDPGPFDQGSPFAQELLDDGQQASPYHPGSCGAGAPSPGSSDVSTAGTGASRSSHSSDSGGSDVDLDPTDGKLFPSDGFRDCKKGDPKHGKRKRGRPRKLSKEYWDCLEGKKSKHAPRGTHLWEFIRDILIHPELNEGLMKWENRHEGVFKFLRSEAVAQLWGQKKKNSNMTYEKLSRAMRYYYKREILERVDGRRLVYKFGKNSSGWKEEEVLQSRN", "conditions": "protein: recombinant; tags: N-terminal GST; dsDNA, one strand shown", "summary_of_the_method": "as §1"}, "CRX": {"target": "CRX (Homo sapiens, UniProt O43186 1-299)", "sequence (O43186 whole entry)": "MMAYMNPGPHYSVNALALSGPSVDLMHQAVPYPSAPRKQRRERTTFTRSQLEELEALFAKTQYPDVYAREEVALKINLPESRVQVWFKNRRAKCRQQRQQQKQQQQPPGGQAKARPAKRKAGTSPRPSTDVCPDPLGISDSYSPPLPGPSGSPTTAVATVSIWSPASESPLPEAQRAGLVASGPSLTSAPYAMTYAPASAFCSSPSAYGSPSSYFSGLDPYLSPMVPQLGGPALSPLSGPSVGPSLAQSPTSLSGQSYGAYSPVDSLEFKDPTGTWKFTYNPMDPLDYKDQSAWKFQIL", "conditions": "protein: recombinant; tags: N-terminal GST; dsDNA, one strand shown", "summary_of_the_method": "as §1"}, "ETV1": {"target": "ETV1 (Homo sapiens, UniProt P50549 1-477)", "sequence (P50549 whole entry)": "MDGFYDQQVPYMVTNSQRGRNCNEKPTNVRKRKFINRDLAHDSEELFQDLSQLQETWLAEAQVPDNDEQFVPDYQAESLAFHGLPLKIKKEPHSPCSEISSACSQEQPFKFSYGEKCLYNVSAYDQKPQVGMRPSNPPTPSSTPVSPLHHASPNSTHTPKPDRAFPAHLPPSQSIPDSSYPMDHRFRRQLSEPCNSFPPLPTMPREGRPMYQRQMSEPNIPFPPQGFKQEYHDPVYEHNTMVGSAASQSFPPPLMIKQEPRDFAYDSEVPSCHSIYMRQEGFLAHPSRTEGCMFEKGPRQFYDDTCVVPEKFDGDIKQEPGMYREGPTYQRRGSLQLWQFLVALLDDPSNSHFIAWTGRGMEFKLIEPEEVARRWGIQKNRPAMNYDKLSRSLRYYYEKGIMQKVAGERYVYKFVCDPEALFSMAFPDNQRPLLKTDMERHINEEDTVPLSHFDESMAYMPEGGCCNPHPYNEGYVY", "conditions": "protein: recombinant; tags: N-terminal GST; dsDNA, one strand shown", "summary_of_the_method": "as §1"}}}
{"sequence": "CCGCTT", "values": [{"measurement": "binding signal", "setting": "FEV", "result": "2.01 fold enrichment (6-mer frequency, TF over GST control)"}, {"measurement": "binding signal", "setting": "ETV5", "result": "2.03 fold enrichment (6-mer frequency, TF over GST control)"}, {"measurement": "binding signal", "setting": "HSF1", "result": "1.49 fold enrichment (6-mer frequency, TF over GST control)"}, {"measurement": "binding signal", "setting": "SPIC", "result": "1.83 fold enrichment (6-mer frequency, TF over GST control)"}, {"measurement": "binding signal", "setting": "ELF4", "result": "1.87 fold enrichment (6-mer frequency, TF over GST control)"}, {"measurement": "binding signal", "setting": "ELK4", "result": "1.8 fold enrichment (6-mer frequency, TF over GST control)"}, {"measurement": "binding signal", "setting": "ETV2", "result": "1.6 fold enrichment (6-mer frequency, TF over GST control)"}, {"measurement": "binding signal", "setting": "ELF3", "result": "2.08 fold enrichment (6-mer frequency, TF over GST control)"}, {"measurement": "binding signal", "setting": "CRX", "result": "1.82 fold enrichment (6-mer frequency, TF over GST control)"}, {"measurement": "binding signal", "setting": "ETV1", "result": "2.11 fold enrichment (6-mer frequency, TF over GST control)"}]}
